Experimental findings from PubChem BioAssay (Tox21) are described below.

Inconclusive results are not listed. Where a call stands in place of a potency, no number is given. Active and inactive are the calls of the source. The call rests on the fitted dose curve; in most records, active means well fitted activation curve with a large enough effect in the repeat runs; inconclusive means weak or mixed curves; inactive means flat fitted curve, though single readings scatter.
Potency means the concentration at half of the fitted maximal effect.

A short description of the test: A CellTox Green Cytotoxicity Assay to monitor cytotoxicity in HepG2 cells - 8 hour (AID 1224890). Further: nearly all actives have a fitted effect of over 45% in size. Particulars: CellTox Green fluorescence; series mostly up to 76.8 µM; cytotoxicity increase: at the top concentration. In outline: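 Using 1536-well format, dye-containing HepG2 suspension was seeded, allowed 5 h at 37 C/5% CO2, dosed by pintool with compounds, positive and negative controls, and imaged for fluorescence across 40 h.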
Consider `CCC(C)OC(=O)c1ccc(O)cc1` (centres undefined), for which the “cytotoxicity increase” value is 0.578% (inactive). Regarding `C/C=C/C(=O)O`, the Potency entry was “inactive”. As for `Cn1cnc([N+](=O)[O-])c1Sc1ncnc2nc[nH]c12`, the “cytotoxicity increase” value is -8.3% [at 35.3 µM] (inactive). With `O=C=Nc1ccc(Cc2ccc(N=C=O)cc2)cc1`, the Potency entry was “inactive”.

In the case of `CC(=O)C1(C)CC2=C(CCCC2(C)C)CC1C` (centres undefined), the Potency entry is “inactive”. On the same count and under the same terms, the figure for `Nc1ccccc1N` is 56.2 µM (active). Turning to `CCOCCOCCO`, the Potency entry was “inactive”.

`CN(C)C(=N)N=C(N)N`: the Potency entry is “inactive”. Same read-out and setting: the entry for `O=C(O)c1ccccc1Nc1cccc(C(F)(F)F)c1` is “inactive”; for `Cc1ccc2c(n1)Oc1ccc(C(C)C(=O)OCC(=O)N(C)C)cc1C2` (centres undefined) it is “inactive”.

Regarding `O=C(Nc1ccc(Cl)cc1)Nc1ccc(Cl)c(Cl)c1`, the Potency result was “inactive”. The same measure, in the same setting: the entry for `C#C[C@]1(O)CC[C@H]2[C@@H]3CCc4cc(OC)ccc4[C@H]3CC[C@@]21C` is “inactive”. With `O=C(c1ccccc1)c1ccccc1O`, the “cytotoxicity increase” value is -5.09% (inactive). For `CCCCC(CC)COC(=O)c1ccc(N(C)C)cc1` (centres undefined), the Potency entry was “inactive”.

Regarding `C=CC(C)(CCC=C(C)C)OC(C)=O` (centres undefined), the Potency result is “inactive”. Same read-out and setting: the entry for `COc1ccccc1/C=C/C=O` is “inactive”; for `CC(=O)c1ccccn1` it is “inactive”.

Consider `CC(=O)Oc1ccccc1C(=O)Nc1ncc([N+](=O)[O-])s1`, for which the “cytotoxicity increase” value was -2.93% (inactive). On to `CC(C)Oc1ccc2c(=O)c(-c3ccccc3)coc2c1`, for which the Potency result was “inactive”. Consider `Oc1ccc(O)cc1`, for which the Potency result was “inactive”. In the case of `CN(C)CCC=C1c2ccccc2CCc2ccccc21`, the Potency entry was “inactive”. The same measure, in the same setting: for `Brc1cc(Oc2cc(Br)c(Br)c(Br)c2Br)c(Br)c(Br)c1Br` the value was “inactive”.

`CCC(C)c1ccccc1O` (centres undefined): the Potency result was “inactive”. `S=C(NC1CCCCC1)NC1CCCCC1`: the Potency entry was “inactive”.

Regarding `CCCCOCCOCCO`, the Potency result is “inactive”. Regarding `O=C(COc1ccc(Cl)cc1)N1CCN(Cc2ccc3c(c2)OCO3)CC1`, the Potency result is “inactive”.

On to `O=C(c1ccc(OCCN2CCCCC2)cc1)c1c(-c2ccc(O)cc2)sc2cc(O)ccc12`, for which the Potency result was “inactive”. As to `CC(C)OC(=O)C(C)(C)Oc1ccc(C(=O)c2ccc(Cl)cc2)cc1`, the Potency entry was “inactive”. With `O=C(/C=C/C=C/c1ccc2c(c1)OCO2)N1CCCCC1`, the “cytotoxicity increase” value is 3.39% (inactive).
